From PubChem BioAssay (EPA / NIEHS)
The source made the active and inactive calls. Rule for the calls: active = hit-call score of the fitted dose curve at least 0.9, where 1 is the maximum; inactive = score below 0.9.

What was measured:
[1] = APR_HepG2_StressKinase_1hr: Apredica 1-hour HepG2 Assay for Stress Kinase (AID 2282906); conditions: HepG2 stress kinase (phospho-c-Jun) imaging, actives raise or lower the signal
Summary of the method: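 High-content imaging of phospho-c-Jun immunostaining (with Hoechst nuclear identification) after a 1 h exposure of HepG2 cells to 10 concentrations from 0.39 to 200 uM, final DMSO 0.5%. Fitted bidirectionally against DMSO.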

[2] = APR_HepG2_NuclearSize_24hr: Apredica 24-hour HepG2 Assay for Nuclear Size (AID 2282907); conditions: high-content imaging, actives raise or lower the signal
Summary of the method: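 Nuclear size from Hoechst 33342-stained, formaldehyde-fixed HepG2 nuclei imaged by high-content microscopy, after 24 h dosing at ten concentrations from 0.39 to 200 uM in 0.5% DMSO; gain or loss relative to DMSO baseline.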

[3] = APR_HepG2_CellLoss_24hr: Apredica 24-hour HepG2 Assay for Cell Loss (AID 2282908); conditions: high-content imaging;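 for AC50: fit in both directions so a hit may be cell loss or gain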
Summary of the method: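 Nuclei stained with Hoechst 33342 after formaldehyde fixation (3.7%) were imaged at 20x to count cells. Exposure lasted 24 hr, at ten concentrations from 0.39 to 200 uM in duplicate, with 0.5% v/v DMSO. Fit bidirectional, relative to DMSO.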

[4] = APR_HepG2_MicrotubuleCSK_24hr: Apredica 24-hour HepG2 Assay for Microtubule CSK Stabilty (AID 2282909); conditions: HepG2 microtubule cytoskeleton imaging, actives raise or lower the signal
Summary of the method: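 Fixed HepG2 cells were stained for alpha-tubulin and imaged after 24 hr exposure to ten concentrations spanning 0.39–200 uM in 0.5% DMSO. Signal change was fitted in both directions relative to DMSO; taxol was the positive control.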

[5] = APR_HepG2_MitoticArrest_24hr: Apredica 24-hour HepG2 Assay for Mitotic Arrest (AID 2282910); conditions: high-content imaging, actives raise or lower the signal
Summary of the method: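 Treatment lasted 24 hr in the human HepG2 line at 0.39–200 uM, solvent held at 0.5% DMSO. Fixed cells were stained with Hoechst 33342 and anti-phospho-histone H3, imaged at 20x, and analysed by gain- or loss-of-signal fitting against DMSO.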

[6] = APR_HepG2_MitoMembPot_24hr: Apredica 24-hour HepG2 Assay for Mitochondrial Membrane Potential (AID 2282911); conditions: imaging, actives raise or lower the signal
Summary of the method: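 Cells are dosed for 24 hr across 0.39 to 200 uM with solvent held at 0.5% DMSO. They are then stained with 250 nM MitoTracker Red CMXRos for 30 min, fixed in 3.7% formaldehyde and imaged.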

[7] = APR_HepG2_MitoMass_24hr: Apredica 24-hour HepG2 Assay for Mitochondrial Mass (AID 2282912); conditions: high-content imaging, actives raise or lower the signal
Summary of the method: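 Endpoint is MitoTracker Red CMXRos (250 nM, 30 min, pre-fixation) intensity from 20x high-content imaging, nuclei located by Hoechst. Human HepG2 cells received ten concentrations from 0.39 to 200 uM in 0.5% DMSO for 24 hr, duplicate wells. Bidirectional fit relative to DMSO.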

[8] = APR_HepG2_CellCycleArrest_72hr: Apredica 72-hour HepG2 Assay for Cell Cycle Arrest (AID 2282914); conditions: high-content imaging, actives raise or lower the signal
Summary of the method: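 Read-out is Hoechst-stained nuclear DNA content measured by automated fluorescence imaging (20x, six images per well), fitted in both directions relative to DMSO. Human HepG2 liver cells received 0.39–200 uM compound for 72 hr at 0.5% v/v DMSO.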

[9] = APR_HepG2_CellLoss_72hr: Apredica 72-hour HepG2 Assay for Cell Loss (AID 2282915); conditions: high-content imaging
Summary of the method: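 HepG2 cells were exposed for 72 hr to compounds at 0.39–200 uM (ten concentrations, duplicate) in 0.5% v/v final DMSO. Nuclei were stained with Hoechst 33342 after 3.7% formaldehyde fixation, imaged at 20x, and counted; fits bidirectional versus DMSO.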

[10] = APR_HepG2_P-H2AX_72hr: Apredica 72-hour HepG2 Assay for H2AX Phosphorylation (AID 2282916); conditions: imaging, actives raise or lower the signal;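 note: phospho-histone H2A.x immunostain intensity per cell marking DNA damage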
Summary of the method: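 Phospho-histone H2A.x immunofluorescence, multiplexed with Hoechst and c-Jun, quantified by high-content imaging. Compounds applied to HepG2 for 72 h across ten concentrations (0.39–200 uM, 0.5% DMSO), in duplicate; DMSO baseline.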

[11] = APR_HepG2_MitoMembPot_72hr: Apredica 72-hour HepG2 Assay for Mitochondrial Membrane Potential (AID 2282917); conditions: imaging, actives raise or lower the signal
Summary of the method: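 HepG2 cells exposed 72 h to compounds at 0.39–200 uM (0.5% v/v DMSO, duplicates); MitoTracker Red CMXRos 250 nM loaded 30 min before 3.7% formaldehyde fixation, imaged by HCS fluorescence. Bidirectional fit versus DMSO.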

[12] = APR_HepG2_MitoticArrest_72hr: Apredica 72-hour HepG2 Assay for Mitotic Arrest (AID 2282918); conditions: high-content imaging, actives raise or lower the signal
Summary of the method: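 Read-out is phospho-histone H3 immunofluorescence with Hoechst nuclear segmentation, imaged at 20x. Human HepG2 liver cells received ten concentrations (0.39–200 uM, final DMSO 0.5% v/v) for 72 hr before fixation. Gain or loss of signal was fitted relative to DMSO.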

[13] = APR_HepG2_MicrotubuleCSK_72hr: Apredica 72-hour HepG2 Assay for Microtubule CSK Stabilty (AID 2282919); conditions: HepG2 microtubule cytoskeleton, high-content imaging, actives raise or lower the signal
Summary of the method: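 Ten-point dosing (0.39–200 uM, 0.5% DMSO) of HepG2 for 72 hr, with taxol as the cytoskeletal positive control. The cells were formaldehyde-fixed and then stained with alpha-tubulin/Cy5 and Hoechst. Imaging at 20x used a −2 um Z offset for tubulin.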

[14] = APR_HepG2_StressKinase_72hr: Apredica 72-hour HepG2 Assay for Stress Kinase (AID 2282921); conditions: HepG2 stress kinase (phospho-c-Jun) imaging, actives raise or lower the signal
Summary of the method: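 Stress kinase signal is phospho-c-Jun immunofluorescence (1:500 primary, Cy3 secondary) in fixed, permeabilized human HepG2 cells imaged at 20x. Exposure lasted 72 hr over ten concentrations from 0.39 to 200 uM, 0.5% DMSO, in duplicate. Bidirectional fit versus DMSO.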

[15] = APR_HepG2_StressKinase_24hr: Apredica 24-hour HepG2 Assay for Stress Kinase (AID 2282922); conditions: HepG2 stress kinase (phospho-c-Jun) imaging, actives raise or lower the signal
Summary of the method: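 After 24 hr compound treatment (up to 200 uM, final DMSO 0.5% v/v), HepG2 cells are fixed and multiplex-labeled; phospho-c-Jun intensity is captured by high-content fluorescence imaging and analyzed relative to DMSO.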

[16] = APR_HepG2_p53Act_72hr: Apredica 72-hour HepG2 Assay for p53 Activation (AID 2282923); conditions: high-content imaging, actives raise or lower the signal;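 note: average cellular p53 protein immunofluorescence intensity in HepG2 cells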
Summary of the method: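 After 72 h with compound (ten points, 0.39 to 200 uM, final DMSO 0.5% v/v), fixed HepG2 cells were labelled with sheep anti-p53 and Hoechst 33342 and imaged; gain or loss versus DMSO scored.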

[17] = APR_HepG2_MitoMass_72hr: Apredica 72-hour HepG2 Assay for Mitochondrial Mass (AID 2282924); conditions: high-content imaging, actives raise or lower the signal;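 note: MitoTracker Red CMXRos stain intensity per cell imaged as mitochondrial mass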
Summary of the method: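 Steps: treat HepG2 72 hr (0.39–200 uM, duplicate wells); load MitoTracker Red CMXRos, 250 nM, 30 min; fix with 3.7% formaldehyde, permeabilise with 0.5% Triton X-100; capture images, nuclei via Hoechst 33342; fit bidirectionally against DMSO.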

[18] = APR_HepG2_NuclearSize_72hr: Apredica 72-hour HepG2 Assay for Nuclear Size (AID 2282925); conditions: high-content imaging, actives raise or lower the signal
Summary of the method: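 Compounds (0.39–200 uM, final DMSO 0.5%) were applied to HepG2 for 72 hr. Cells were then formaldehyde-fixed, permeabilized and labelled with Hoechst 33342. Nuclear diameter was quantified from six images per well.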

[19] = APR_HepG2_p53Act_24hr: Apredica 24-hour HepG2 Assay for p53 Activation (AID 2282913); conditions: high-content imaging, actives raise or lower the signal;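 note: p53 protein immunofluorescence averaged per cell in HepG2 with Hoechst nuclei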
Summary of the method: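 Human HepG2 liver cells; 24 hr cpd treatment, 0.39–200 uM, 0.5% DMSO final. Fixed in 3.7% formaldehyde, permeabilized with 0.5% Triton X-100, stained with anti-p53/Cy5 plus Hoechst 33342. Six images per well at 20x; gain or loss vs DMSO.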

[20] = APR_HepG2_P-H2AX_24hr: Apredica 24-hour HepG2 Assay for H2AX Phosphorylation (AID 2282920); conditions: high-content imaging, actives raise or lower the signal
Summary of the method: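 HepG2, 24 hr, cpd 0.39–200 uM (10 conc, duplicate), DMSO 0.5% v/v final. Fix 3.7% formaldehyde, Triton X-100 permeabilize, anti-phospho-H2A.x 1:200 + Hoechst 2 ug/mL. Imaged, bidirectional fit vs DMSO.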

Measured: AC50

CCOC(=O)C(C)Oc1ccc(Oc2nc3ccc(Cl)cc3o2)cc1 (stereo not given)
active: [9] 90.1 µM
not listed: [19] | [20]
inactive: all other assays above

COC(=O)c1ccccc1S(=O)(=O)NC(=O)Nc1nc(OC(F)F)cc(OC(F)F)n1
inactive: all assays above

CCCCOCCOCCOCc1cc2c(cc1CCC)OCO2
active: [4] 70 µM | [8] 45 µM | [9] 85.8 µM | [13] 78.1 µM
not listed: [16] | [19]
inactive: all other assays above

CCCCC(CC)CN1C(=O)C2C3C=CC(C3)C2C1=O (stereo not given)
active: [4] 72.3 µM | [9] 93.2 µM | [13] 85.7 µM
not listed: [19]
inactive: all other assays above

c1ccc2[nH]c(-c3cscn3)nc2c1
not listed: [16] | [19]
inactive: all other assays above

C#CCOC(=O)[C@@H](C)Oc1ccc(Oc2ncc(Cl)cc2F)cc1
not listed: [19] | [20]
inactive: all other assays above

COC(=O)c1ccc(I)cc1S(=O)(=O)NC(=O)Nc1nc(C)nc(OC)n1
not listed: [20]
inactive: all other assays above

CCCN(CCC)c1c([N+](=O)[O-])cc(C(F)(F)F)c(N)c1[N+](=O)[O-]
active: [1] 75.8 µM | [6] 32.1 µM | [9] 33 µM | [13] 51.2 µM
inactive: all other assays above

CCSC(=O)N(CC(C)C)CC(C)C
not listed: [20]
inactive: all other assays above

CC1(C)C(C=C(Cl)Cl)C1C(=O)OCc1cccc(Oc2ccccc2)c1 (stereo not given)
active: [6] 100 µM | [8] 101 µM | [9] 62.3 µM | [13] 100 µM
not listed: [20]
inactive: all other assays above

CCCCCCC(C)OC(=O)COc1nc(F)c(Cl)c(N)c1Cl (stereo not given)
active: [4] 116 µM | [13] 106 µM
not listed: [19]
inactive: all other assays above

Oc1ccc(C(c2ccc(O)cc2)C(Cl)(Cl)Cl)cc1
active: [1] 94.2 µM | [3] 135 µM | [9] 33.4 µM | [12] 85.6 µM
not listed: [19]
inactive: all other assays above

COc1nc(C)nc(NC(=O)NS(=O)(=O)c2ccccc2OCCCl)n1
not listed: [19]
inactive: all other assays above
